Many of the other results were omitted from the sample, so hits are more common in it than they were.
Pf Dd2 inh: inhibitors of Plasmodium falciparum Dd2 growth | Potency, µM (titrated, usually from 28.9 µM), hits mostly inhibitors | P. falciparum Dd2 growth, SYBR Green, 72 h | 120,000 compounds, 4.3% hits; active means well fitted inhibition curve with a large enough effect; further: nearly all actives have a fitted effect of over 65% in size
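Infected erythrocytes (Dd2, 0.3% parasitemia, 2.5% hematocrit final) are added to compound in RPMI-1640/Albumax II medium, grown 72 h at 37C in low oxygen, then lysed with saponin/Triton-X containing SYBR Green and read by fluorescence.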
A number is an active result; 0 = inactive; [ ] = another dose, or the depositor's remark.

SMILES | Pf Dd2 inh
Cc1nc(C)n(CCCNc2nccc(-c3cc(C(=O)O)ccn3)n2)n1 | 0
CCC(CC)c1cc([C@H]2CN3CC[C@H]2C[C@@H]3CNC2CCN(C(C)=O)CC2)nc(-c2ccncc2)n1 | 4.47µM
COc1ccc(NC(=O)C(NC(=O)/C=C\c2ccc3c(c2)OCO3)c2ccccc2)cc1 (stereo not drawn) | 10µM
Cc1ccc(S(=O)(=O)N2CCN(Cc3cc(=O)n4nc(-c5ccccc5Cl)sc4n3)CC2)cc1 | 0
Cc1ccc(CN(Cc2ccco2)C(=O)COc2ccc(C)c(C)c2)cc1 | 0
Cn1ccc(C(=O)N2CC(COc3ccccc3)C3(C2)CN(c2ccccc2)C3)n1 (stereo not drawn) | 0
CC(=O)NCCNC(=O)[C@H]1CN2CCC1C[C@@H]2Cn1cc(CN(C)Cc2ccccc2)nn1 (stereo partly drawn) | 0
COC(=O)CNC(c1ccccc1)c1cc(Br)ccc1NC(=O)c1ccc(Cl)cc1 (stereo not drawn) | 0
COCC(=O)N[C@H]1CC[C@]2(C)CC[C@@H]3[C@H](OC(=O)[C@H]3C)[C@H]2[C@@H]1C | 0
COCc1noc([C@@H]2CN(C(=O)CC(C)(C)C)C[C@H]2CO)n1 | 0
CC(C)CN1C(=O)COC[C@@H]1[C@H](O)c1ccc(NC(=O)c2cnccn2)cc1 | 0
COc1cccc(NC(=O)CSc2nc3c([nH]c4ccccc43)c(=O)n2-c2ccccc2)c1 | 5.62µM
COc1ccc(N2CCN(C(=O)c3noc(-c4ccc(C)cc4)n3)CC2)cc1 | 0
Cc1cc(CN(C)Cc2cn(-c3cccc(F)c3)nc2-c2ccc(C)o2)n[nH]1 | 0
Cc1ccc(NC(=O)N2CCCC(c3noc(COc4ccccc4F)n3)C2)c(C)c1 (stereo not drawn) | 0
CC(=O)Nc1ccc(S(=O)(=O)N[C@H]2CO[C@H]3[C@@H]2OC[C@@H]3Nc2nccc(C(C)(C)C)n2)cc1 | 0
C[C@H]1[C@@H]2[C@H]3OC(=O)[C@@H](C)[C@@H]3CC[C@@]2(C)CC[C@@H]1NC(=O)CC(C)(C)C | 1.3µM
COc1ccc(-c2nc(N3CCOCC3)cc3c2CN(CC2CC2)C3=O)cn1 | 0
CCN(CC)CCCNc1sc(S(=O)(=O)c2ccccc2)nc1S(=O)(=O)c1ccc(Cl)cc1 | 5.6µM
COc1cc2c(cc1CCc1ccccc1)N(C(=O)CC(C)C)CC21CCN(C(C)=O)CC1 | 3.98µM
O=C(Nc1nnc2n1CCS2)c1ccccc1C(F)(F)F | 0
CC(C)c1noc(-c2cn(C3CCN(C(=O)c4cccc(F)c4)CC3)nn2)n1 | 0
CCC(=O)N1CCc2cc(Br)cc(S(=O)(=O)CCC(=O)NCCc3ccc(C)cc3)c21 | 0
CCn1c(=O)cc(OCC(=O)N2CCN(c3ccc(F)cc3)CC2)c2ccccc21 | 0
CCOC(=O)c1c(NC(=O)c2cc(=O)c3cc(Cl)ccc3o2)sc(C)c1C | 0
SMILES | Pf Dd2 inh
CCC(=O)NC[C@H]1O[C@H](Cc2cc(COc3ccccc3)on2)CC[C@@H]1O | 0
COc1ccc(-c2cc3c(c(OC)c2)OCCNC3)nn1 | 0
CCOC(=O)c1c(C)[nH]c(C)c1S(=O)(=O)N1CCC(C(=O)Nc2ccccn2)CC1 | 0
CC(C)N1CCN(C2CCOC3(CCN(C(=O)COc4ccccc4)CC3)C2)CC1 (stereo not drawn) | 0
CCOc1ccc(CNCCCSc2nnnn2C)cc1OC | 0[0.594 µM]
CN1C(=O)COC[C@@H]1[C@H](O)c1ccc(NC(=O)c2cnccn2)cc1 | 0
Fc1ccc(N2CCN(c3ncnc4c3nc3n4CCCC3)CC2)cc1 | 0
CN(C)c1ccc(C(=O)N2CCN3C(=O)c4cc(Br)ccc4NC(=O)[C@H]3C2)cc1 | 0
CCOC(=O)c1nnn(CC(=O)Nc2cc(C)cc(C)c2)c1C(=O)OCC | 0
O=C(CN1C(=O)C(c2ccccc2)=NC12CCCC2)Nc1ccc2c(c1)OCO2 | 0
COc1ccc(NC(=O)CSc2nc3c([nH]c4ccccc43)c(=O)n2-c2ccccc2)c(OC)c1 | 5.01µM
NC(=O)c1ccc(-c2cccc3c2CCNC3)s1 | 0
O=C(c1ccsc1)N1CCCC1c1nc(C2CCOCC2)no1 (stereo not drawn) | 0
Cc1ccc(CN2CCCC23Cc2ccccc2CNC3=O)cc1 (stereo not drawn) | 10µM
CCOC(=O)Cn1c(=N)n(Cc2ccc(C(C)(C)C)cc2)c2ccccc21 | 0
CCn1cc(C(=O)N2C[C@H](c3cccc(OC)c3)[C@@H]3[C@H]2C2CCN3CC2)cn1 | 0
O=S(=O)(NC[C@H]1C[C@@H]2CCN1C[C@@H]2CN1CCN(c2ccccc2)CC1)c1ccccc1 | 0
O=C(c1ccccn1)N1CCCC(Cc2nc(C3CCOCC3)no2)C1 (stereo not drawn) | 0
COc1ccc(C2(C(=O)NCC(=O)N3CCCCCNC(=O)CC3c3ccccc3)CC2)cc1 (stereo not drawn) | 0
O=C(COc1ccc(F)cc1)NCc1nnc2c(-c3nc(C4CC4)no3)cccn12 | 0
Cc1nnnn1CC(=O)N1CCCC(c2ccccc2)(c2ccccc2)C1 | 0
CCN(C(=O)C1CCN(S(=O)(=O)c2cc(Br)cc3c2N(C(C)=O)CC3)CC1)c1cccc(C)c1 | 5µM
COc1ccc(CN2CCCCC23Cc2ccccc2CN(C(C)=O)C3)cc1 (stereo not drawn) | 0
COC(=O)c1ccc(OCC2c3cc(OC)c(OC)cc3CCN2C(=O)c2ccccc2C)cc1 (stereo not drawn) | 11.2µM
COc1ccc(NC(=O)CCC2CCCN(C(=O)c3ccccc3SC)C2)cc1Cl (stereo not drawn) | 0
SMILES | Pf Dd2 inh
COC(=O)C1=C(C)NC(=O)C1(NC(=O)c1ccccc1C)C(F)(F)F (stereo not drawn) | 0
COc1cc2c(cc1OCc1ccccc1)N(C(=O)c1c[nH]c3ccccc13)CC21CCN(C)CC1 | 2.5µM
CC(=O)c1cccc(NC(=O)OC[C@H]2C[C@@H]3CCN2C[C@@H]3c2cc(C3CCCC3)nc(-c3ccncc3)n2)c1 | 0
Cc1noc(Cn2c(=O)c3cc4c(cc3n(CC(=O)Nc3ccccc3Br)c2=O)OCO4)n1 | 0
Cc1nc(CNC(=O)c2ccc3c(c2)CN(CCCn2ccnc2)C3=O)no1 | 0
COc1cc2c(cc1OCc1ccccc1)N(C(=O)c1ccccc1OC)CC21CCN(C)CC1 | 3.98µM
COc1ccc(CN2CCCCCNC(=O)[C@@H]3CCC[C@@H]32)cc1Cn1ccnc1 | 8.9µM
CC(C)(C)c1ccccc1NC(=O)CSc1nc(-c2cccs2)cc(C(F)(F)F)n1 | 0
CC(C)n1cc(CN2CCCCCNC(=O)[C@@H]3CCC[C@@H]32)c2ccccc21 | 0
O=C(OCc1cc(=O)n2c3c(sc2n1)CCCC3)c1cccc(NC(=O)c2ccccc2F)c1 | 0
CN(CCC(O)c1ccccc1)c1nccc(-c2cccnc2)n1 (stereo not drawn) | 10µM
CSc1cccc(NC(=O)N[C@H]2C[C@@H](C(=O)N[C@H](Cc3c[nH]c4ccccc34)C(N)=O)N(C(=O)C=C(C)C)C2)c1 | 0
COc1ccc(-c2nc(-c3cc4cc(Br)ccc4oc3=O)cs2)cc1 | 0
CCCCSCCCNC(=O)c1cn(CC)c2ccc(S(=O)(=O)N3CCCCCC3)cc2c1=O | 0
